Source: PubChem BioAssay (National Center for Advancing Translational Sciences (NCATS))
KAT2A inh = qHTS Assay for Inhibitors of GCN5L2. 0.21% of 390,000 active. GCN5L2 HAT assay, ThioGlo1 CoA-SH fluorescence. Histone acetyltransferase KAT2A (Homo sapiens), Q92830. AID 504327, 2011. Potency, µM (doses to about 58.9 µM), without a hit: at the top dose activity change, negative = inhibition, usual class: inhibitors
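Compounds, pin-transferred from DMSO stocks, meet 20nM GCN5L2 for 15 min before the reaction begins with H3(1-25) peptide (75uM) and acetyl-CoA (70uM). Thiol-reactive ThioGlo1 reports CoA release over 20 min at room temperature.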
DT40 TDP1 no CPT = qHTS for Inhibitors of human tyrosyl-DNA phosphodiesterase 1 (TDP1): qHTS in cells in absence of CPT | 15% of 420,000 active | Potency, µM (doses to about 46.2 µM), for the others: at the highest dose activity change, negative = growth inhibition, usual class: inhibitors | AID 686978, 2013 | DT40 Tdp1-/- hTDP1 cells, no CPT, ATP luminescence, 48 h; further: nearly all actives have a fitted effect of over 55% in size
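Luminescent ATP content (CellTiter-Glo) served as the growth readout. Knockout chicken DT40 cells expressing human TDP1 were exposed to compounds without camptothecin for a minimum 48 hr at 37 °C.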
TDP1 inh = qHTS Assay for Inhibitors of Tyrosyl-DNA Phosphodiesterase (TDP1). 0.28% of 350,000 active. recombinant TDP1, AlphaScreen DNA substrate cleavage. Potency, µM (series often up to 130 µM), inactives show top-dose activity change, negative = inhibition, usual class: inhibitors; further: nearly all actives have a fitted effect of over 40% in size
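Compounds were preincubated with Tdp1 (1 nM final) for 15 min at room temperature before substrate (15 nM final) started a 5 min reaction; beads (10 ug/ml final) were then added for 10 min before AlphaScreen detection.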
TDP1 cell CPT = qHTS for Inhibitors of human tyrosyl-DNA phosphodiesterase 1 (TDP1): qHTS in cells in presence of CPT | Potency, µM (doses to about 46.2 µM), for the others: top-dose activity change, negative = growth inhibition, usual class: inhibitors | chicken DT40 Tdp1-/-;hTDP1 cells + 20 nM CPT, ATP luminescence, 48 h | 12% of 420,000 active; further: nearly all actives have a fitted effect of over 55% in size
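Cell growth measured by CellTiter-Glo luminescence after a minimum 48 h, 37 C compound exposure with 20 nM CPT in Tdp1-knockout DT40 cells stably expressing hTDP1, seeded 400/well; qHTS titration format.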
VDR inh = Inhibitors of the vitamin D receptor (VDR): qHTS; Vitamin D3 receptor (Homo sapiens), P11473; VDR-SRC2-3 peptide fluorescence polarization, 2 h; Potency, µM, inactives show max response, negative = inhibition, actives largely listed as inhibitors; 0.93% of 400,000 active; AID 504847, 2011
Target sequence (P11473 whole entry, looked up): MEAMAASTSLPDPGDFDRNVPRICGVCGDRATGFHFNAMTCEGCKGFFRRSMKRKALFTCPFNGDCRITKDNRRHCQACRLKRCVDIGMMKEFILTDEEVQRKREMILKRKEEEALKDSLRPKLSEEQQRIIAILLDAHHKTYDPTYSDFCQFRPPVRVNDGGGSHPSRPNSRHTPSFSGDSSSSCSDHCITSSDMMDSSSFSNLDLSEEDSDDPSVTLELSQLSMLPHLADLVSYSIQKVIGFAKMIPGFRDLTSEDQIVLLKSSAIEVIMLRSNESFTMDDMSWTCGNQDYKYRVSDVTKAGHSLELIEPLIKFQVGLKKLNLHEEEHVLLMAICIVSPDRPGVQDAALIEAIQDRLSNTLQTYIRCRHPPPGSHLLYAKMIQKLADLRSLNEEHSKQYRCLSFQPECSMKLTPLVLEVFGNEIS
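Fluorescence polarization assay measuring small-molecule disruption of VDR binding to the coregulator peptide SRC2-3. Compounds were pin-transferred (23 nl) into the reagent mix and incubated 2 h at room temperature before reading.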
PLK1 PBD inh = qHTS for Inhibitors of PLK1-PDB (polo-like kinase 1 - polo-box domain): Primary Screen. Plk1 PBD binding of FITC phosphopeptide, fluorescence polarization. 2.8% of 360,000 active. Potency, µM, inactives show max response, negative = inhibition, most hits filed as inhibitors. Serine/threonine-protein kinase PLK1 (Homo sapiens), P53350. AID 720504, 2013; further: series mostly up to about 57 µM; nearly all actives have a fitted effect of over 65% in size
TbPYK inh = qHTS of Trypanosoma Brucei Inhibitors: Confirmatory Assay for Cherry-picked Compounds | shares compounds with PLK1 PBD inh | recombinant TbPYK, Kinase-Glo ATP luminescence | Potency, µM (series often up to 76.9 µM), without a hit: at the top dose activity change, negative = inhibition, hits mostly inhibitors | 67% of 890 active | AID 720569, 2013; further: nearly all actives have a fitted effect of over 70% in size
TbPYK orthogonal = qHTS of Trypanosoma Brucei Inhibitors: Orthogonal Assay for Cherry-picked Compounds; shares compounds with PLK1 PBD inh; 62% of 890 active; Potency, µM (doses to about 76.9 µM), for the others: top-dose activity change, negative = inhibition, hits mostly inhibitors; recombinant TbPYK, ADP-Glo luminescence, 60 min; further: nearly all actives have a fitted effect of over 75% in size
Numbers without * were called inactive; ? = inconclusive; . = no result shown; ! = not active in a repeat. This is a sample that favours compounds with a hit; in the whole collection about 18% have one here. The call rests on the fitted dose curve; in most records, active means well fitted curve in the direction sought with a large enough effect; inconclusive means small, poorly fitted or top-dose-only effect, or another doubt; inactive means no such curve, though single readings can be large; an effect the other way counts as inactive or inconclusive. On the % scale 0 is the no-effect control and ±100 the full control effect; potency means the concentration at half of the fitted maximal effect.

SMILES	KAT2A inh	DT40 TDP1 no CPT	TDP1 inh	TDP1 cell CPT	VDR inh	PLK1 PBD inh	TbPYK inh	TbPYK orthogonal
COc1ccc(C2=CC(=O)CC(c3ccc(F)cc3)C2)cc1 (stereo unspecified)	.	-27%	.	?	-12%	1%	.	.
Cc1cccc(N2C(=O)C=CC2=O)c1	.	4.6µM*	.	2.6µM*	50µM*	30µM*	?	?
O=C1C=CC(=O)N1c1ccc(Nc2ccccc2)cc1	.	5.8µM*	.	5.8µM*	?	24µM*	?	?
C[C@@H](NC(=O)[C@@H]1Cc2ccccc2CN1C(=O)OC(C)(C)C)C(=O)NCc1ccco1	-13%	19%	-1%	2%	5%	-9%	.	.
O=C(CN1CCN(c2ccc(O)cc2)CC1)Nc1ccccc1C(=O)NCCc1ccccc1	?	26µM*	9%	?	-3%	3%	2.5µM*	5µM*
Cc1ccc(C(=O)NCC(=O)OCN2C(=O)c3ccccc3C2=O)cc1C	-6%	-22%	0%	-29%	-8%	5%	.	.
CC(=O)c1cccc(N(C(=O)CNC(=O)c2ccco2)C(C(=O)NCc2ccco2)c2ccccc2)c1 (stereo unspecified)	-5%	-11%	7%	2%	0%	-10%	.	.
O=P(c1ccccc1)(c1ccccc1)c1ccccc1C(Br)Br	.	?	.	-42%	.	-11%	22µM*	32µM*
COc1ccc(N2CSC3=C(C#N)C(c4cccc(OC)c4OC)CC(=O)N3C2)cc1 (stereo unspecified)	?	?	7%	?	20µM*	7.5µM*	1.6µM*	1.4µM*
Cc1ccc(-c2csc(N3N=C(c4ccccc4)/C(=C\c4ccc(N(C)C)cc4)C3=O)n2)cc1	-14%	.	13%	.	.	.	.	.
Cc1ccc(S(=O)(=O)N2CCN(CC(=O)NC3CCCc4ccccc43)CC2)c(C)c1 (stereo unspecified)	3%	?	5%	-27%	1%	-6%	.	.
COc1ccc(-c2nc3cnc(N4CCN(C)CC4)nc3n(-c3ccc(OC)cc3)c2=O)cc1	-16%	?	.	?	?	.	.	.
O=C1N=C(c2ccccc2)S/C1=C\c1cccs1	-16%	-19%	8%	-27%	?	24µM*	4.5µM*	6.3µM*
O=S(=O)(c1ccc(Br)cc1)c1nnn2c1nc(NCc1cccs1)c1sccc12	-8%	?	-5%	?	10%	.	.	.
Cc1cc(N2CCOCC2)ccc1/C=C1\NC(=O)N(CC(=O)Nc2ccccc2C)C1=O	3%	1%	2%	-6%	8%	-4%	.	.
CCN(CC)Cc1cc(O)c(CN(CC)CC)cc1O	1%	4.1µM*	7.9µM*	6.5µM*	-3%	4.2µM*	-99%	10µM*
C1=CC2c3ccccc3NC(c3ccncc3)C2C1 (stereo unspecified)	-3%	?	6%	?	?	?	18µM*	16µM*
O=[N+]([O-])c1cc(-c2ccc(C(=S)N3CCOCC3)o2)ccc1Cl	?	?	11%	?	10µM*	2.7µM*	16µM*	16µM*
COc1ccc(C(=O)Nc2ccc(N3CCCC3)cc2)cc1OC	-6%	?	9%	?	10%	4%	?	-25%
COc1ccc(C(=O)N/N=C/c2ccc(N3CCOCC3)o2)cc1OC	-24%	-22%	6%	?	?	-14%	-7%	?
Oc1ccc(N2CCN(c3nc(-c4cccs4)nc4ccccc34)CC2)cc1	0%	?	8%	?	-3%	0%	?	35µM*
COc1ccc(OCC(=O)NNC(=O)C(=O)Nc2cc(OC)ccc2OC)cc1	-4%	-21%	2%	?	7%	-2%	.	.
CN(C)c1ncc2nc(-c3cn(C)c4ccccc34)c(=O)n(C[C@H]3CCCO3)c2n1	-5%	17%	.	4%	0%	.	.	.
COc1cc(N2C(=O)C=CC2=O)c(OC)cc1Cl	?	1.3µM*	-8%	1.8µM*	28µM*	3µM*	4.5µM*	7.1µM*
O=c1c2c3c(sc2n(Cc2ccc(F)cc2Cl)c(=O)n1-c1ccc(Cl)cc1)CCC3	-2%	-11%	1%	-12%	2%	.	.	.
